Shown are actives, neighbours in structure and some others; about 10% of the full set was active somewhere.
BAZ2B inh = qHTS Assay for Inhibitors of BAZ2B | Bromodomain adjacent to zinc finger domain protein 2B (Homo sapiens), Q9UIF8 | AlphaScreen BAZ2B-H3K14Ac peptide displacement | Potency, µM (highest dose often 114 µM), without a hit: at the top dose activity change, negative = inhibition, usual class: inhibitors | 360,000 tested, 4.4% active; note: potency is the fitted concentration of half-maximal effect; % is set by controls: 0 for no effect and ±100 for the full control effect; nearly all actives have a fitted effect of over 60% in size
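AlphaScreen luminescence quantifies BAZ2B engagement of H3K14Ac peptide; the protein and biotinylated peptide are both at 50 nM final, buffer PBS pH 7.4 with 0.01% Tween-20, all steps at room temperature.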
Six1-Eya2 blk = qHTS Assay for Inhibitors of the Six1/Eya2 Interaction. Homeobox protein SIX1 (Homo sapiens) + Protein phosphatase EYA2 (Homo sapiens), …. AlphaScreen GST-Six1/His-Eya2 binding, biochemical; active compounds read low. activity change, % (test concentration not listed). 360,000 tested, 0.56% active; in the data active = activity change below about -65%; inconclusive = mostly about -30% to -63%; note: % is set by controls: 0 for no effect and ±100 for the full control effect
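Compounds are tested against tagged Six1 and Eya2 proteins bridged by glutathione donor and nickel acceptor beads; after a one-hour incubation at 37 °C without light, AlphaScreen emission is recorded.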
CtBP-E1A blk = qHTS Assay for Inhibitors of the CtBP/E1A Interaction. AlphaScreen GST-E1A/His-CtBP binding, 1536-well; active compounds read low. 340,000 tested, 0.49% active. activity change, % (concentration not given with the values); in the data active = activity change below about -65%; inconclusive = mostly about -30% to -63%; note: % is set by controls: 0 for no effect and ±100 for the full control effect
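Steps: dispense buffer (Tris pH 8.0, NaCl 300 mM, TCEP 1 mM, BSA, Tween 20); add 5X protein mix (GST-E1A, His-CtBP, 125 nM each); pin 23 nL compound; 2 h at 37 °C, dark; add 5X beads (50 ug/mL); 1 h; read.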
HP1b binding inh = HTS for Inhibitors of HP1-beta Chromodomain Interactions with Methylated Histone Tails. Chromobox protein homolog 1 (Homo sapiens), P83916. AlphaScreen HP1-beta / biotin-H3K9me3 peptide binding. Potency, µM (titrated, usually from 114 µM), for the others: at the highest dose activity change, negative = inhibition, most hits filed as inhibitors. 390,000 tested, 0.56% active; note: potency is the fitted concentration of half-maximal effect; nearly all actives have a fitted effect of over 70% in size
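Compound inhibition of the preformed complex between 50 nM HP1-beta and 50 nM biotinylated H3K9me3 peptide was read by AlphaScreen. Buffer was PBS pH 7.4 with 0.01% Tween-20. Incubations ran 30 min at room temperature, with 10 ug/mL donor/acceptor beads.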
JMJD2A Tudor = qHTS Assay for Inhibitors of JMJD2A-Tudor Domain; Lysine-specific demethylase 4A (Homo sapiens), O75164; AlphaScreen JMJD2A-Tudor / H3K4me3 peptide binding; Potency, µM (doses to about 114 µM), for inactives: at the highest dose activity change, negative = inhibition, usual class: inhibitors; 390,000 tested, 4.4% active; note: potency is the fitted concentration of half-maximal effect; % is set by controls: 0 for no effect and ±100 for the full control effect; nearly all actives have a fitted effect of over 50% in size
G9a block = qHTS Assay for Inhibitors of Histone Lysine Methyltransferase G9a. Histone-lysine N-methyltransferase EHMT2 (Homo sapiens), Q96KQ7. G9a H3K9 monomethylation, AlphaScreen, 2 h. Potency, µM (highest dose often 102 µM), for the others: at the top dose activity, negative = inhibition, usual class: inhibitors. 350,000 tested, 8.8% active. AID 504332, 2011; note: potency is the fitted concentration of half-maximal effect; % is set by controls: 0 for no effect and ±100 for the full control effect; nearly all actives have a fitted effect of over 75% in size
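G9a (20 nM) preincubated 15 min RT with compounds, then 500 nM biotinylated H3K9 peptide and 20 uM SAM added; 2 h RT reaction. Monomethyl-H3K9 product detected by AlphaScreen with anti-H3K9me1 antibody, streptavidin donor and anti-rabbit IgG acceptor beads.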
An asterisk follows results filed as active; ? = inconclusive; · = no result given; [ ] = remark or other dose. Unless noted, calls come from the whole dose curve; as a rule, active = well fitted inhibition curve with a large enough effect; inconclusive = small, poorly fitted or top-dose-only effect; inactive = no such curve, though single readings can be large or run the other way.

SMILES	BAZ2B inh	Six1-Eya2 blk	CtBP-E1A blk	HP1b binding inh	JMJD2A Tudor	G9a block
Cn1nnnc1Sc1ncnc2scc(-c3ccc4c(=O)ccoc4c3)c12	·	·	·	·	-14.4%	·
Cc1nc(NC(=S)NC(=O)c2ccccc2)sc1C(=O)N(C)C	-6.3%	-3.1	-6.9	5.6%	-3.2%	?
Fc1ccc(NC(=S)Nc2cccc3ccccc23)cc1	?	-0.5	·	1.0%	-23.9%	79.4µM*
CC(=O)Nc1ccc(S(=O)(=O)Nc2nc3n(n2)C(c2ccccc2)C=C(c2ccc(Cl)cc2)N3)cc1 (centres undefined)	-1.8%	·	·	79.7%	8.7%	-33.1%[59 µM]
CCNS(=O)(=O)c1ccc(NC(=O)Cc2ccc(F)cc2)cc1	1.3%	4.7	15.1	37.7%	-4.3%	10.0%[12.7 µM]
COc1cccc(CN2CCC(C(=O)N3CCN(c4ccccc4F)CC3)CC2)c1OC	?	10.1	0.5	?	3.55µM*	10µM*
O=C(CSc1nc(C2CC2)nc2ccccc12)N1c2ccccc2Sc2ccc(C(F)(F)F)cc21	6.5%	-8.8	5.1	27.9%	-26.7%	23.2%[59 µM]
O=S(=O)(N/N=C/c1ccc2c(c1)OCO2)c1ccc(Br)cc1	-15.0%	-4.3	0.1	39.4%	-20.2%	·
COc1ccc(-c2nc(CCNC(=O)c3c(F)cccc3Cl)cs2)cc1	0.3%	·	·	19.4%[57 µM]	-15.8%	14.0%[59 µM]
COc1ccc(N=C2C(=O)Nc3c(C)cccc32)cc1	?	3.2	6.9	-7.2%	?	50.1µM*
COc1ccccc1C(=O)N1CCC(N2CCN(c3ccccc3)CC2)CC1	50.1µM*	-2.4	12.1	?	2.51µM*	35.5µM*
Cc1ccc(CNC(=O)CSc2ccsc2[N+](=O)[O-])cc1	-37.8%	2.1	-24.1	25.9%	-4.1%	?
[O-]c1n[n+](-c2ccc(Cl)cc2)cc2ccccc12	-10.0%	-3.0	-8.5	3.6%	14.1µM*	35.5µM*
Cc1cccc(NC(=O)CCS(=O)(=O)c2cc3c(cc2Cl)NC(=O)CO3)c1	-14.1%	-0.2	2.0	12.5%	15.8µM*	17.0%
O=S(=O)(c1ccc2nc(Cl)c(Cl)nc2c1)N1CCN(S(=O)(=O)c2c(F)cccc2F)CC1	·	·	·	·	-11.0%	·
Cc1ccc(NC(=O)c2ccc(COc3ccccc3Cl)o2)cc1	-2.2%	·	·	9.2%	-9.6%	3.9%[59 µM]
COC(=O)c1ccc(NC(=S)NC2CC(C)(C)NC(C)(C)C2)cc1	-12.8%	3.3	8.3	24.4%	-17.0%[57.1 µM]	?
CCCN1CCN(CCCNC(=O)c2ccc3c(c2)NC(=O)c2ccccc2S3)CC1	-8.4%[57.1 µM]	-0.2	·	12.5%	-12.1%	-9.6%
C=CCn1cn[nH]c1=S	?	-2.2	-0.9	43.0%	?	12.6µM*
CCN(CC)C(=O)c1sc(NC(=S)N2CCN(C(=O)C3CCCO3)CC2)c(C(=O)OC)c1C (centres undefined)	2.3%	0.1	-1.4	26.7%	-16.6%	50.1µM*
COc1ccc2ccccc2c1-c1sc(Nc2ccccc2)n[n+]1-c1ccc(F)cc1	31.6µM*	-29.4	·	?	39.8µM*	50.1µM*
O=[N+]([O-])c1ccc2nc(NS(=O)(=O)c3ccc(Cl)cc3)sc2c1	?	-10.4	-12.8	6.5%	-33.1%	14.1µM*
CC(C)C[C@@H](CN1CCC[C@H]1CN1C(=O)C(=O)NC[C@@H]1Cc1ccccc1)N1C[C@H](Cc2ccc(O)cc2)N(CC2CCCCCC2)C(=O)C1=O	·	7.8	-24.6	·	·	·
Cc1ccc(S(=O)(=O)N2CCN(C(=O)CCOc3ccccc3C)CC2)cc1C	11.4%	-4.7	6.2	23.3%	-4.8%	-50.8%
CC1Cc2cc(/C(O)=C3/C(=O)C(=O)N(CCCn4ccnc4)C3c3ccc([N+](=O)[O-])cc3)ccc2O1 (centres undefined)	·	-9.4	-9.5	-4.7%	?	·
SMILES	BAZ2B inh	Six1-Eya2 blk	CtBP-E1A blk	HP1b binding inh	JMJD2A Tudor	G9a block
COc1ccc(-c2cc(C(F)(F)F)nc(SCC(=O)NCc3ccc(Cl)cc3)n2)cc1	4.1%	·	·	16.7%	-12.0%	3.7%[59 µM]
Cc1ccc(NC(=O)C(C)OC(=O)CCC2CCCCC2)cc1 (centres undefined)	34.2%	0.0	28.5	107.6%	32.7%	54.4%
O=[N+]([O-])c1c(NCCCO)cc(SCc2ccco2)c2nonc12	?	-3.3	15.4	5.2%	-27.7%	8.91µM*
CC(=O)c1ccc(C(=O)N(CCCN(C)C)c2nc3c(C)c(C)ccc3s2)cc1	?	·	·	?	?	-38.1%[59 µM]
O=S(=O)(c1ccc(Cl)cc1)N1CCCN(c2nc3ccc(Cl)cc3s2)CC1	2.0%	7.8	4.6	29.8%	5.2%	·
CCOc1ccc(OCCC(=O)OCC(=O)N2CCN(S(=O)(=O)c3ccc(Cl)cc3)CC2)cc1	50.1µM*	-0.2	1.4	-19.6%	?	·
CCc1nnc(NS(=O)(=O)c2ccc(N/C=C\C(=O)c3cccc(OC)c3)cc2)s1	-37.7%	-2.8	-15.1	28.7%	-13.2%	50.1µM*
COc1ccc(NC2CCCN(C(=O)c3ccc(C(C)=O)s3)C2)cc1 (centres undefined)	-38.7%	12.9	16.7	34.7%	-14.3%	50.1µM*
C=CCN1CCN(C(=O)c2ccc(-c3ccccc3)cc2)CC1	-11.0%	2.5	-4.9	11.8%	-24.9%	·
O=C(O)CCSc1nc2ccccc2s1	3.0%	3.2	12.0	42.5%	-11.4%	?
CCCSc1ncc(Cl)c(C(=O)N2CCN(c3ccc(OC)cc3)CC2)n1	35.5µM*	·	·	-11.2%	?	10µM*
CCOC(=O)C1Sc2ccccc2NC1=O (centres undefined)	-0.1%	-0.5	-0.1	38.1%	-7.6%	14.5%
O=C(O)C1CCN(S(=O)(=O)c2cccc3nonc23)CC1	-14.7%	1.2	1.0	30.6%	14.1%	15.2%
CCN(Cc1ccccc1)S(=O)(=O)c1ccc(C(=O)N(CCCN(C)C)c2nc3cc4c(cc3s2)OCO4)cc1	25.1µM*	-26.2	-26.9	-12.0%	56.2µM*	·
COc1ccc(-c2cn3c(n2)sc2cc(C(=O)NCCc4ccccc4)ccc23)cc1	?	·	·	20.1%	-19.7%	-39.2%[59 µM]
O=S(=O)(Nc1ccncc1)c1ccc(Cl)cc1	1.9%	-8.8	-8.8	22.9%	1.5%	-9.8%[59 µM]
Nc1c(-c2ccccc2)nc(Cl)nc1-c1ccccc1	39.3%	38.4	20.1	96.2%	32.3%[57.1 µM]	9.6%[59 µM]
CCC1CCCCN1C(=O)COc1ccc2c(c1)OCO2 (centres undefined)	-22.3%	-6.0	-12.0	17.4%	-11.7%	70.8µM*
CC(C)NC(=O)C(=O)NNC(=O)CCc1ccccc1	-38.8%	-2.1	5.9	19.9%	14.1µM*	?
O=C1C(Cl)=C(N2CCN(c3ccccc3[N+](=O)[O-])CC2)C(=O)c2ccccc21	2.51µM*	?	0.2	8.91µM*	5.01µM*	7.94µM*
